The campaign covered roughly 2,000 compounds. About 170 (8.5%) were called active. Only a sample is shown. Values without a mark were called inactive.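 How the source made its calls: active means average inhibition above the solvent-only control mean plus 3 SD (cut at about 6% in these data); inactive means the rest.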
assay: BODIPY product fluorescence quenching artefacts – biochemical, QFRET, 535nm, artefact control for HGIII-sPLA2 inhibitor project, confirmation (AID 743282); settings: BODIPY FL product fluorescence interference, at 12.2 µM, hits give high values;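 further: 0% = DMSO with substrate plus product and 100% = DMSO with substrate alone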

SMILES | inhibition
O=C1C(=O)N(Cc2ccc(-c3ccsc3)cc2)c2ccc(OC(F)(F)F)cc21 | 4.49%
COc1ccc(C(N)c2csc(NC(=O)Nc3cccc(C(F)(F)F)c3)n2)cc1 (stereo not given) | 5.13%
O=C(CSc1nc2ccccc2n1Cc1ccccc1)NNC(=S)Nc1ccccc1 | -3.82%
Cc1cc(-n2nc(C)cc2C)n2ncc(-c3ccccc3)c2n1 | -10.6%
Cc1c(NC(=S)NCc2ccc(F)cc2)cccc1[N+](=O)[O-] | -0.65%
COc1ccc(Cl)cc1C(=O)NNC(=S)NC1CCCC1 | 3.94%
CC(C)CC(=O)NC(=S)NNC(=O)c1cccc([N+](=O)[O-])c1 | -0.46%
CC(C)(c1ccccc1)c1ccc(OCCN)cc1 | -22.1%
CCOc1ccc2[nH]c(=S)sc2c1 | -2.18%
CC(C)c1ccc(Nc2nnc(SCC(=O)c3nnc(-c4ccccc4)o3)s2)cc1 | -8.04%
c1ccc(C2=Nc3cccc4cccc(c34)N2)cc1 | 11.4% (active)
S=C(NNC(=S)NC1CC2CCC1C2)NC1CC2C=CC1C2 (stereo not given) | 3.69%
CCc1cccc(CC)c1NC(=S)NCc1ccc2[nH]c(C)cc2c1 | -0.12%
Cc1ccc(C2Nc3ccccc3C(=O)N2CCN2CCNC2=O)cc1 (stereo not given) | -4.79%
O=C(NNc1ccccn1)c1ccc(Cl)nc1 | 34% (active)
O=C(/C=C/c1c(Cl)cccc1Cl)NCc1ccccc1 | -0.31%
Cc1ccc(S(=O)(=O)N2CCOCC2)cc1C(=O)NC(=S)N(Cc1ccccc1)C(C)C | -1.68%
Cc1cccc(N2CCN(c3ccc(NC(=O)/C=C\C(=O)O)cc3)CC2)c1 | 3.01%
CC(=O)Oc1ccc2c(c1)C(=O)c1ccccc1C2=O | -2.62%
CC[C@]1(O)C[C@@H]2CN(CCc3c([nH]c4ccccc34)[C@@](C(=O)OC)(c3cc4c(cc3OC)N(C)[C@H]3[C@@](O)(C(=O)OC)[C@H](OC(C)=O)[C@]5(CC)C=CCN6CC[C@]43[C@@H]65)C2)C1 | -25%
Cc1c(Cl)cccc1NC(=S)NCc1ccc2c(c1)OCO2 | 0.14%
CCN(Cc1ccccc1)C(=O)CN1C(=S)NC(C)(C)CC1C (stereo not given) | -7.34%

SMILES | inhibition
Cc1[nH]c(N)nc(=S)c1CCCNc1ccccc1 | 0.28%
CC(=O)NC(c1cccs1)c1cc(Br)c2cccnc2c1O (stereo not given) | 1.21%
Nc1ccc(Nc2ccccc2)cc1 | 1.54%
CCN(CC(=O)NC1CCS(=O)(=O)C1)S(=O)(=O)c1ccccc1 (stereo not given) | -0.3%
CC(=O)/C(=N\Nc1ccc(Cl)cc1Cl)Sc1cccc2cccnc12 | -6.02%
COc1cc(/C=N/n2c(C)n[nH]c2=S)ccc1OCc1ccccc1 | -3.5%
COc1cc(OC)cc(C2=Cc3ccccc3C(CC(=O)c3ccco3)N2c2ccc(-c3cnc(OC)nc3)cc2)c1 (stereo not given) | -14%
Cc1cccc(-n2cnc(C(=O)NNC(=S)Nc3ccccc3)c2)n1 | -2.38%
CCNC(=S)Nc1ccc(OC(F)(F)F)cc1 | 0.41%
N=C(N)SCc1cccc2ccccc12 | -8.26%
COc1ccc(C(=O)NNC(=S)NC(=O)c2ccccc2)cc1 | -1.93%
CN(C)c1ccc(NC(=O)NC2CCCCN(Cc3ccc(Cl)cc3)C2=O)cc1 (stereo not given) | -5.22%
Oc1ccc2ccccc2c1N=Nc1nccs1 | 18.1% (active)
S=c1[nH]nc(-c2ccco2)n1/N=C/c1ccccc1 | -0.08%
N#CC1(Nc2ccc(-c3ccc(Cl)cc3)cc2)CCCC1 | 6.64% (active)
O=C(NNC(=S)Nc1ccc(F)cc1)[C@H]1C[C@@H]1c1ccccc1 | 1.83%
CSC1=NN(c2ccccc2)CN(c2ccccc2)N1C | 4.75%
Cc1sc2nc(SCC(=O)c3ccc(O)c(O)c3)n(Cc3ccco3)c(=O)c2c1C | 0.57%
Cn1cc(Cl)c(C(=O)NNC(=S)Nc2cccc(Cl)c2)n1 | 0.3%
CSc1ccc(NC(=O)/C=C/C(=O)O)cc1 | -8.22%
O=C(NNC(=S)NC1CCCCC1)c1ccccc1Cl | -4.68%
CCOc1ccc(/C=N/NC(N)=S)cc1 | -2.77%

SMILES | inhibition
COC(=O)C(C)n1cnc2c(nnn2-c2ccc(F)cc2)c1=O (stereo not given) | -6.41%
CC(=O)c1nnn(-c2ccc(Cl)cc2C#N)c1C | -6.79%
Cc1ccc(NC(=S)NNC(=O)CSc2nnc(SCc3ccccc3Cl)s2)cc1 | 0.65%
CCOC(=O)C1(Cc2cccc(OC)c2)CCCN(C(=O)CCSC)C1 (stereo not given) | -20.8%
O=C(N/N=C/c1cc(Cl)cc([N+](=O)[O-])c1O)C(O)(c1ccccc1)c1ccccc1 | 5.59%
CC(C)=CCCC1(C)C=Cc2c(ccc3c2[nH]c2cc(O)c(C)cc23)O1 (stereo not given) | 8.94% (active)
CCOC(=O)NC(=O)/C(C#N)=C\c1ccccc1 | -4.97%
CN(C)S(=O)(=O)c1cccc(NC(=S)N/N=C/C(=O)c2ccccc2)c1 | 5.77%
O=C(NNC(=S)Nc1ccc(Br)cc1Cl)c1ccco1 | 3.75%
Cc1ccccc1NC(=O)C1CCN(c2ncccn2)CC1 | -0.85%
Cc1ccc(-c2csc(NNC(=O)c3ccccc3)n2)cc1 | 6.07% (active)
Cc1cc(NCCc2c[nH]c3ccccc23)ccc1Oc1cccnc1 | -3%
O=C(NC(=S)Nc1ncccn1)c1ccccc1Br | -4.76%
COCCn1c(SCC(=O)Nc2cc(OC)ccc2OC)nc2c(c1=O)SC(C)C2 (stereo not given) | -17.4%
CCCCn1c(N)c(N(CCOC)C(=O)COc2c(C)cccc2C)c(=O)[nH]c1=O | -7.38%
COc1ccc(C(=O)Nc2sc(C)c(C)c2CN2CCOCC2)cc1 | -13.2%
Cc1cc(-c2n[nH]c(=S)n2-c2ccc(C)c(C)c2)no1 | 2.66%
CC(NC(=O)COC(=O)Cn1cc(C(F)(F)F)ccc1=O)c1ccccc1 (stereo not given) | -1.38%
Nc1ccc2c(c1)C(O)c1ccc(Cl)cc1-2 (stereo not given) | 7% (active)
C/C(=N\NC(=S)Nc1ccc(C)cc1)c1cc2ccccc2o1 | -2.09%
CC(Oc1ccc2ccccc2c1)C(=O)NNC(=S)NC(=O)c1ccco1 (stereo not given) | -3.72%
Cc1cccc(C)c1NC(=O)CN1C(=O)C(C)Oc2ccccc21 (stereo not given) | -4.96%

SMILES | inhibition
C=CCNc1scc(-c2ccccc2)[n+]1CC=C | -8.41%
CC(C)(C)c1cc2cccnc2n1Cc1cccc(F)c1 | -9.11%
COc1ccccc1OCCn1c(SCC(N)=O)nc2ccccc21 | -8.97%
O=C(Nc1cccc(F)c1)c1cc(-c2ccco2)nc2ccccc12 | 4.81%
CCCCCCCCCCOC(=O)C[N+](C)(C)CC1CCCCC1O (stereo not given) | -19.3%
Cc1ccc2sc(NNC(=O)c3ccc4c(c3)OCCO4)nc2c1C | 3.21%
CN(CC(=O)Nc1ccc(N2CCOCC2)cc1)CC(=O)Nc1ccccc1[N+](=O)[O-] | -3.73%
Nc1[nH]c(C(=O)c2ccccc2)c(-c2ccc(Br)cc2)c1C(=O)NC1CC1 | -0.53%
NC(c1csc(NC(=O)Nc2ccccc2Oc2ccccc2)n1)c1ccccc1Cl (stereo not given) | 4.15%
O=C(COc1ccc(S(=O)(=O)NCc2ccccc2)cc1)N1CCOCC1 | -4.58%
COc1cccc(NC(C)=[N+](C)CCNS(=O)(=O)c2ccc(Cl)cc2)c1 | -14.7%
CCc1cc(-c2n[nH]c(=S)n2CC(C)C)cs1 | -0.76%
C=CCn1c(C23CC4CC(CC(C4)C2)C3)n[nH]c1=S | -2.58%
O=C(CCl)NNc1cccc(Cl)n1 | 113% (active)
Cn1c2c(c(=O)n(C)c1=O)C1c3ccccc3OCC1C(C)(C)O2 (stereo not given) | -3.5%
Cc1c(C(=O)N/N=C/c2ccccc2)[nH]c2c([N+](=O)[O-])cccc12 | -10.6%
CC1=CC(C)(C)NC(=S)N1c1ccccc1 | -3.33%
Cc1cccc(NC(=S)NCCN(C2CCCCC2)C2CCCC2)c1 | -19.9%
COCCCNC(=O)CNC(=S)N(Cc1cc(OC)c(OC)c(OC)c1)C1CCCC1 | -10.5%
CCCCOc1ccc(CSC(=N)N)cc1[N+](=O)[O-] | -15.6%
CC(C(=O)Nc1ccccc1-c1ccccc1)N1CCOCC1 (stereo not given) | -7.3%
COc1ccnc(NC(=S)N2CCN(c3ncc(C(F)(F)F)cc3Cl)CC2)c1 | -6.49%

SMILES | inhibition
COc1ccccc1OCC(=O)OCn1c(SC)nnc(C)c1=O | 0.95%
COc1ccc2c(c1)c(=Cc1ccc(N(C)C)cc1)c1cc(-c3ccccc3)[n+](C)n12 | -26.7%
C/C(=N\Nc1ccc(Cl)nn1)c1ccccc1O | 1.8%
CCOc1ccc(Br)cc1CSC(=N)N | -9.39%
O=C(OC12CC3CC(CC(C3)C1)C2)c1ccc(NCc2cc(O)ccc2O)cc1 | 12.9% (active)
O=C(NNC(=S)NC1CC2CCC1C2)c1ccc(Cl)cc1 (stereo not given) | 0.11%
NC(Cc1ccccc1)c1csc(Nc2cc(Oc3ccccc3)ncn2)n1 (stereo not given) | -10.4%
C/C(=N\NC(=O)CSc1nc2ccccc2c(=O)n1-c1ccccc1C)c1cccs1 | -14.6%
COc1ccc(C(=O)NC(=S)NNC(=O)c2c(-c3ccccc3)noc2C)cc1 | -3.7%
COc1ccc(NC(=O)C2C3C=CC(C3)C2C(=O)NCc2ccccn2)c(OC)c1 (stereo not given) | -6.28%
CCCCn1c(=S)[nH]c2ccccc2c1=O | -2.71%
O=C(NN1C(=O)C2C3C=CC(C3)C2C1=O)c1ccco1 (stereo not given) | -5.42%
COc1cc(NS(=O)(=O)c2ccc3ccccc3c2)c2ncccc2c1 | 5.89%
NS(=O)(=O)c1ccc(CCNC(=O)NC2CCCCC2)cc1 | -4.36%
NC[C@H](Cc1ccccc1)NCCc1cc(C(F)(F)F)cc(C(F)(F)F)c1 | -15.8%
Cc1ccc(C2CC(c3cccc(C)c3)n3nc(N)nc3N2)cc1 (stereo not given) | -10.8%
Brc1ccccc1C1Nc2cccc3cccc(c23)N1 | 16.4% (active)
C/C(=N/NC(=O)c1cc(Cl)ccc1O)C12CC3CC(CC(C3)C1)C2 | -3.29%
CC(C)c1cc(C(=O)N/N=C/c2ccoc2)c(O)c(C(C)C)c1 | 4.05%
CCOC12CC(C)(C)CC(C)(CC3=C1C(=O)CC(C)(C)C3)C2 (stereo not given) | -12.7%
C#CCCCc1nc2ccccc2c(=O)n1N | -6.82%
Cc1nnc(Sc2nc3c(c(=O)[nH]c(=O)n3C)n2Cc2ccccc2)s1 | -6.93%

From PubChem BioAssay AID743282 (The Scripps Research Institute Molecular Screening Center, 2014)
